Laboratory results from PubChem BioAssay (Tox21).
Records with an inconclusive call do not appear. Where a call stands in place of a potency, no number is given. Calls of active or inactive are those of the source. Unless noted, the call rests on the fitted dose curve.

What was measured:
[1] = Nuclear factor erythroid 2-related factor 2/antioxidant responsive element (Nrf2/ARE) small molecule agonists: qHTS cell viability counter screen in human keratinocytes (AID 1919968; active means well fitted curve in the direction sought with a large enough effect in the repeat runs; an effect the other way counts as inactive or inconclusive; further: nearly all actives have a fitted effect of over 55% in size; further: potency means the concentration at half of the fitted maximal effect)
In short: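 Stably transfected HaCaT (KeratinoSens), 1,500/well. Test agents in DMSO were applied for 23 h, 37 C/5% CO2. CellTiter-Fluor was incubated 1 h before the fluorescence read.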

[2] = target: Gonadotropin-releasing hormone receptor (Homo sapiens) (UniProt P30968); test: Human gonadotropin-releasing hormone receptor (GnRHR) small molecule agonists, calcium flux assay in GnRHR-HEK293 cells (AID 1920063); further: nearly all actives have a fitted effect of over 35% in size
Gonadotropin-releasing hormone receptor (Homo sapiens), sequence (P30968 whole entry, looked up): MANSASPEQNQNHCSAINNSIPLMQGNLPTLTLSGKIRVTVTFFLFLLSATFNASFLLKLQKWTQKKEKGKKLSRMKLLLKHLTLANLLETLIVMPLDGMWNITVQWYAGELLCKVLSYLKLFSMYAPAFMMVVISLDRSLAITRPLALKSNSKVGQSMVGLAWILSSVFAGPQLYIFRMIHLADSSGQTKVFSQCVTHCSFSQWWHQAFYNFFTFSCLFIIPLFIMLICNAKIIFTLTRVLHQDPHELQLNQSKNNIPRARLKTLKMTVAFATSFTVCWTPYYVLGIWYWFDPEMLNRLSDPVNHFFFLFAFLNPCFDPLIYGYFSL
In short: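 Stable human GnRHR HEK293 line. 18 h plating, then calcium dye for 1 h at 37 C. Agonist-mode compound addition from DMSO stocks; fluorescence monitored 3 min.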

[3] = target: KiSS-1 receptor (Homo sapiens) (UniProt Q969F8); test: Human kisspeptin (KISS1R) small molecule agonists, calcium flux assay in KISS1R-HEK293 cells (AID 1920064; active means well fitted curve in the direction sought with a large enough effect in the repeat runs; an effect the other way counts as inactive or inconclusive)
KiSS-1 receptor (Homo sapiens), sequence (Q969F8 whole entry, looked up): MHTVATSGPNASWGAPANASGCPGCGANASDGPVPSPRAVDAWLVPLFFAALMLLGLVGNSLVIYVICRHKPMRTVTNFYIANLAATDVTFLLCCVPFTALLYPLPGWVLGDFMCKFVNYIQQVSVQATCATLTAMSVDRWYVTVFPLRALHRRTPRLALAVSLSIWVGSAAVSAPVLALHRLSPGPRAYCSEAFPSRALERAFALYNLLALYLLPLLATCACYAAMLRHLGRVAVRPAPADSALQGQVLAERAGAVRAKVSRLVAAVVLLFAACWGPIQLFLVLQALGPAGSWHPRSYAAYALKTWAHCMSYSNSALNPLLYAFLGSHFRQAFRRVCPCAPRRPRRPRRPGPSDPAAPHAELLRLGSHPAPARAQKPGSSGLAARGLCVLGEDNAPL
In short: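 After overnight (18 h) culture at 37 C/5% CO2, human KISS1R-HEK293 cells received calcium dye for 1 h, then test compound; emission at 540 nm (excitation 480 nm) was tracked for 3 min.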

[4] = G protein-coupled receptor (GPCR) small molecule agonists, calcium flux assay: HEK293 wild type cell line counter screen (AID 1920065)
In short: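 Following 18 h incubation at 37 C/5% CO2, plates got calcium dye for 1 h; compounds, ATP or DMSO were then pinned in and fluorescence followed kinetically (480/540 nm).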

[5] = p53 small molecule agonists, cell-based qHTS assay with human liver microsomes (AID 1963577);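 further: p53 response element beta-lactamase reporter cells with liver microsomes plus NADPH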
In short: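 In this qHTS, p53 response-element beta-lactamase cells receive test compound together with a microsome/NADPH activating system (0.5 mg/mL final each) and are incubated 16 h at 37 C before LiveBLAzer fluorescence detection.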

[6] = p53 small molecule agonists, cell-based qHTS assay with rat liver microsomes (AID 1963578)
In short: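 Agonist mode in p53RE-bla reporter cells, with compounds co-incubated 16 h at 37 C alongside 0.5 mg/mL rat liver microsomes and 0.5 mg/mL NADPH (final), followed by a 2 h LiveBLAzer detection step.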

[7] = p53 small molecule agonists, cell-based qHTS assay with human liver microsomes: qHTS cell viability counter screen (AID 1963579); further: nearly all actives have a fitted effect of over 45% in size
In short: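 Metabolically activated exposure: compounds, human liver microsomes and NADPH (0.5 mg/mL final apiece) were added to p53RE-bla cells seeded 5 h earlier, left 16 h at 37 C, and then assessed for viability by CellTiter-Glo luminescence.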

[8] = p53 small molecule agonists, cell-based qHTS assay with rat liver microsomes: qHTS cell viability counter screen (AID 1963580); further: nearly all actives have a fitted effect of over 45% in size
In short: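 After the beta-lactamase ratio was read, CellTiter-Glo was added to the same wells and luminescence measured at 30 min; cells had been treated 16 h at 37 C with compounds, rat liver microsomes and NADPH (0.5 mg/mL final each).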

[9] = p53 small molecule agonists, cell-based qHTS assay: qHTS cell viability counter screen (AID 1963581); further: nearly all actives have a fitted effect of over 45% in size
In short: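 qHTS counter screen: 16 h compound exposure at 37 C of p53RE-bla HCT-116 cells (4,000 per well, seeded 5 h prior), cell viability by ATP luminescence.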

[10] = p53 small molecule agonists, cell-based qHTS assay (AID 1963582; active means well fitted activation curve with a large enough effect in the signal ratio in the repeat runs, not every such curve was filed as active; the % refers to the signal ratio)
In short: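 Measured: fluorescence from cleaved LiveBLAzer substrate. System: p53RE-bla cells, 16 h compound treatment at 37 C, 2 h substrate step at room temperature.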

[11] = target: 5-hydroxytryptamine receptor 2A (Homo sapiens) (UniProt P28223); test: 5-hydroxytryptamine receptor 2A (HTR2A) small molecule antagonists, cell-based qHTS assay (AID 1963586); further: nearly all actives have a fitted effect of over 45% in size; further: potency means the concentration at half of the fitted maximal effect
5-hydroxytryptamine receptor 2A (Homo sapiens), sequence (P28223 whole entry, looked up): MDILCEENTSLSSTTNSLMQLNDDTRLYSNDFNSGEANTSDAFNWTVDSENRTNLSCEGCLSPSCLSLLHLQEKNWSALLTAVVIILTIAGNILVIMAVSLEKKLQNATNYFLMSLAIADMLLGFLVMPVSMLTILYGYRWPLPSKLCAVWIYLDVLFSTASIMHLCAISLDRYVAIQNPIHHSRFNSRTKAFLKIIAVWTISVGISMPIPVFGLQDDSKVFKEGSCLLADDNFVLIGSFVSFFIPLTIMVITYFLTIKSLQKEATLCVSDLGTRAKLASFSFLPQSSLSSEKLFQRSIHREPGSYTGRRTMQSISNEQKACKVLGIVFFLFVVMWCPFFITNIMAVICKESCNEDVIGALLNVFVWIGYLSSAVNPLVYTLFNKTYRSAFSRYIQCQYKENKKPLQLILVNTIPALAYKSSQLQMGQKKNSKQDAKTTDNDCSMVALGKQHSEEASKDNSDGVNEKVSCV
In short: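 CHO cells stably expressing human HTR2A were plated for 18 h at 37 C, then loaded with calcium dye for 1 h. Compounds were preincubated 5 min at room temperature before DOI (4 nM solution) was added. Kinetic fluorescence was read for 3 min.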

[12] = target: 5-hydroxytryptamine receptor 2A (Homo sapiens) (UniProt P28223); test: 5-hydroxytryptamine receptor 2A (HTR2A) small molecule agonists, cell-based qHTS assay (AID 1963587); further: nearly all actives have a fitted effect of over 30% in size
In short: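 CHO cells stably expressing human HTR2A, plated 18 h, loaded with calcium dye 1 h at 37 C. Agonist mode: compounds added and intracellular calcium fluorescence recorded kinetically for 2 min at 1 sec intervals.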

[13] = target: Muscarinic acetylcholine receptor M1 (Homo sapiens) (UniProt P11229); test: Cholinergic receptor muscarinic 1 (CHRM1) small molecule antagonists, cell-based qHTS assay (AID 1963588); further: nearly all actives have a fitted effect of over 40% in size
Muscarinic acetylcholine receptor M1 (Homo sapiens), sequence (P11229 whole entry, looked up): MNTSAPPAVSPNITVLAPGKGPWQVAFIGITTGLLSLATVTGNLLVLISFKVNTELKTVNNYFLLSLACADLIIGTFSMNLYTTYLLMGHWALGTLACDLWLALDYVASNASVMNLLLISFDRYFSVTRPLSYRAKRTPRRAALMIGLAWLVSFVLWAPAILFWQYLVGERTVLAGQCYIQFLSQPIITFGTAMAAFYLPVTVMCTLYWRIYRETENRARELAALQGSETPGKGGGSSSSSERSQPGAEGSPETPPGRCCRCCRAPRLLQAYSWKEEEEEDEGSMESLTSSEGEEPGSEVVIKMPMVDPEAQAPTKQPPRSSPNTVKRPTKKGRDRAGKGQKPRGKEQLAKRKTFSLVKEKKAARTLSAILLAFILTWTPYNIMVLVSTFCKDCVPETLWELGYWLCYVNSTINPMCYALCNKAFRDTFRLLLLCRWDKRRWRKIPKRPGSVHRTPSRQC
In short: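 Compounds were tested at 15 concentrations in three independent runs. Dye-loaded CHRM1-CHO cells were exposed 5 min at room temperature before stimulation by acetylcholine added at 50nM. Intracellular calcium was read kinetically on FDSS for 3 min.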

[14] = cAMP Responsive Elements (CRE) small molecule agonists, cell-based qHTS assay (AID 1963590)
In short: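 Test agents in DMSO were incubated 3 h at 37 C/5% CO2 with CRE-bla HEK 293T cells seeded 18 h earlier; LiveBLAzer B/G FRET substrate was added and read after 2 h at room temperature.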

[15] = target: Beta-2 adrenergic receptor (Homo sapiens) (UniProt P07550); test: Adrenergic beta2 receptor (ADRB2) small molecule antagonists, cell-based qHTS assay (AID 1963592); further: series mostly up to about 92 µM; nearly all actives have a fitted effect of over 50% in size
Beta-2 adrenergic receptor (Homo sapiens), sequence (P07550 whole entry, looked up): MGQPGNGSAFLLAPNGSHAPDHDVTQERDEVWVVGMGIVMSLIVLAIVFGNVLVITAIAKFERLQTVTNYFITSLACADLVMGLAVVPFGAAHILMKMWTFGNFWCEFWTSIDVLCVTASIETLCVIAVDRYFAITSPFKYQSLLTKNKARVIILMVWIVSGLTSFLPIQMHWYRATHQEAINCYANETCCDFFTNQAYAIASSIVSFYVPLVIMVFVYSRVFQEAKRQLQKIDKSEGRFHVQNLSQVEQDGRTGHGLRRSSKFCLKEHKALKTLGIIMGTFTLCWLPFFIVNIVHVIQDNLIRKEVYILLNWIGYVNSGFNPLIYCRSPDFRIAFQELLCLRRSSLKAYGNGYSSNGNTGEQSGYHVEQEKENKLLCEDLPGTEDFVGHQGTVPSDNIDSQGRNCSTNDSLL
In short: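 Assay format: CHO-ADRB2 cells, 18-20hr seeding at 37C/5% CO2, then compound plus 1nM isoproterenol agonist mix for 0.5hr RT. Homogeneous time-resolved fluorescence cAMP detection after 1hr, expressed as 665/615 nm ratio.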

[16] = target: D(2) dopamine receptor (Homo sapiens) (UniProt P14416); test: Dopamine D2 receptor (DRD2) small molecule agonists, cell-based qHTS assay (AID 1963594); further: nearly all actives have a fitted effect of over 35% in size
D(2) dopamine receptor (Homo sapiens), sequence (P14416 whole entry, looked up): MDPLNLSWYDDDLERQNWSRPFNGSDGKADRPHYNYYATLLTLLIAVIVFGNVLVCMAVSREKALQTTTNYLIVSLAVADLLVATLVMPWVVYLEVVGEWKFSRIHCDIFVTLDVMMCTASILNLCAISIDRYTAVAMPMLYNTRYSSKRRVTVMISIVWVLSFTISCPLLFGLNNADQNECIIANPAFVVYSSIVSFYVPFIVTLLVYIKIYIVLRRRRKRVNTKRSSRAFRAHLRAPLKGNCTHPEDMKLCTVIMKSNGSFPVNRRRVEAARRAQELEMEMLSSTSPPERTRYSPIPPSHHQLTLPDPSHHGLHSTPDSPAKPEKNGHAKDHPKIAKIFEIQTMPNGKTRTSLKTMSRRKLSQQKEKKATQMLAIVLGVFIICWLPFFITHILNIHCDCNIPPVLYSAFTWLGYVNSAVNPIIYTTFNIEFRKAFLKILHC
In short: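 HEK293 cells stably expressing human DRD2, pre-treated with PDE inhibitor Ro20-1724 (0.1 mM final) and compound 10 min at room temperature, then stimulated with NKH477 (200nM […]) for 30 min. cAMP read by HTRF (665/620 nm).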

[17] = target: D(2) dopamine receptor (Homo sapiens) (UniProt P14416); test: Dopamine D2 receptor (DRD2) small molecule antagonists, cell-based qHTS assay (AID 1963595; active means well fitted inhibition curve with a large enough effect in the signal ratio in the repeat runs, with a control signal flat; the % refers to the signal ratio)
In short: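 DRD2-HEK293; 0.1 mM Ro20-1724; cpd 10 min RT; NKH477 200 nM + quinpirole 12 nM, 30 min RT; HTRF cAMP (cAMP-d2/anti-cAMP cryptate), 665/620 nm ratio after 1 h.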

[18] = target: Muscarinic acetylcholine receptor M1 (Homo sapiens) (UniProt P11229); test: Cholinergic receptor muscarinic 1 (CHRM1) small molecule agonists, cell-based qHTS assay (AID 1963589); further: nearly all actives have a fitted effect of over 35% in size
In short: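 Kinetic fluorescence (1 s intervals) of calcium-sensitive dye in human M1 CHO cells after compound addition; cells pre-incubated 18 h at 37 C/5% CO2 and dye-loaded 1 h.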

[19] = cAMP Responsive Elements (CRE) small molecule antagonists, cell-based qHTS assay (AID 1963591; active means well fitted inhibition curve with a large enough effect in the signal ratio in the repeat runs, not every such curve was filed as active; the % refers to the signal ratio)
In short: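 Reporter line CRE-bla HEK 293T in dialyzed-FBS DMEM; cells preincubated 18 h, treated 3 h with compound plus NKH477 (0.25 uM final); LiveBLAzer FRET, 2 h RT.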

| Structure (SMILES) | Potency [1] | Potency [2] | Potency [3] | Potency [4] | Potency [5] | Potency [6] | Potency [7] | Potency [8] | Potency [9] | Potency [10] | Potency [11] | Potency [12] | Potency [13] | Potency [14] | Potency [15] | Potency [16] | Potency [17] | Potency [18] | Potency [19] |
| --- | --- | --- | --- | --- | --- | --- | --- | --- | --- | --- | --- | --- | --- | --- | --- | --- | --- | --- | --- |
| Nc1ccccn1 | inactive | inactive | inactive | inactive | inactive | inactive | inactive | inactive | inactive | inactive | 31.8 nM (active) | inactive | inactive | inactive | inactive | inactive | inactive |  |  |
| C=CCOC(=O)CCC1CCCCC1 | inactive | inactive | inactive | inactive | inactive | inactive | inactive | inactive | inactive | inactive |  | inactive | inactive | inactive | inactive | inactive | inactive | inactive | inactive |
| O=C(Cl)c1cc(C(=O)Cl)cc(C(=O)Cl)c1 | inactive | inactive | inactive | inactive | inactive | inactive | inactive | inactive | inactive | inactive | inactive |  | inactive | inactive | inactive | inactive | inactive | inactive |  |
| CC(=O)c1c(C)c([N+](=O)[O-])c(C(C)(C)C)c([N+](=O)[O-])c1C | inactive | inactive | inactive | inactive | inactive | inactive | inactive | inactive | inactive | inactive | inactive | inactive | inactive |  | inactive | inactive | inactive | inactive | inactive |
| O=C(OCCOCCOCCOC(=O)c1ccccc1)c1ccccc1 | inactive | inactive | inactive | inactive | inactive | inactive | inactive | inactive | inactive | inactive | inactive | inactive | inactive |  |  | inactive | inactive | inactive |  |
| CC(C)C=O | inactive | inactive | inactive | inactive | inactive | inactive | inactive | inactive | inactive | inactive | inactive | inactive | inactive |  | inactive | inactive | inactive | inactive |  |
| O=Cc1ccc(O)c(O)c1O | inactive | inactive | inactive | inactive | inactive | inactive | inactive | inactive | inactive | inactive |  | inactive | inactive |  | inactive | inactive | inactive | inactive | inactive |
| O=C(Oc1cccc2cccnc12)c1ccccc1 | 2.98 µM (active) | inactive | inactive | inactive | inactive | inactive | inactive | inactive | inactive | inactive | inactive |  | inactive | inactive | inactive | inactive | inactive |  |  |
| CCOC(=O)CC(=O)C(=O)OCC | inactive | inactive | inactive | inactive | inactive | inactive | inactive | inactive | inactive | inactive |  | inactive | inactive | inactive | inactive | inactive | inactive | inactive |  |
| O=C(O)c1ccccc1C(=O)OCc1ccccc1 | inactive | inactive | inactive | inactive | inactive | inactive | inactive | inactive | inactive | inactive | inactive | inactive | inactive |  | inactive | inactive | inactive | inactive | inactive |
| CCCCOc1ccc(N)cc1 | inactive | inactive | inactive | inactive | inactive | inactive | inactive | inactive | inactive | inactive | inactive | inactive |  |  | inactive | inactive | inactive | inactive | inactive |
| O=C(Oc1ccccc1)Oc1ccccc1 | inactive | inactive | inactive | inactive | inactive | inactive | inactive | inactive | inactive | inactive |  | inactive | inactive | inactive | inactive | inactive | inactive | inactive |  |
| CC/C=C\CCCCCO | inactive | inactive | inactive | inactive | inactive | inactive | inactive | inactive | inactive | inactive | inactive | inactive |  | inactive | inactive | inactive | inactive | inactive | inactive |
| COc1ccc2cc(CCC(C)=O)ccc2c1 | inactive | inactive | inactive | inactive | inactive | inactive | inactive | inactive | inactive | inactive |  |  |  | inactive | inactive | inactive |  |  | inactive |
| C=C(C)C(=O)OC | inactive | inactive | inactive | inactive | inactive | inactive | inactive | inactive | inactive | inactive | inactive |  | inactive | inactive | inactive | inactive | inactive | inactive |  |
| C=C[Si](OCC)(OCC)OCC | inactive | inactive | inactive | inactive | inactive | inactive | inactive | inactive | inactive | inactive |  |  | inactive | inactive |  | inactive | inactive | inactive | inactive |
| CCCCCCCCCCCCCCCC(=O)OC/C=C(C)/C=C/C=C(C)/C=C/C1=C(C)CCCC1(C)C | inactive | inactive | inactive | inactive | inactive | inactive | inactive | inactive | inactive | inactive | inactive | inactive | inactive | inactive | inactive | inactive | inactive |  | inactive |
| Cc1ccc2c(Br)cc(Br)c(O)c2n1 | inactive | inactive | inactive | inactive | inactive | inactive | inactive | inactive | inactive | inactive | inactive | inactive | inactive | inactive | inactive | inactive | inactive | inactive |  |
| Cc1cc(O)c(Cl)c(C)c1Cl | inactive | inactive | inactive | inactive | inactive | inactive | inactive | inactive | inactive | inactive |  | inactive | inactive | inactive | inactive | inactive | inactive | inactive |  |
| CC(C(=O)O)c1ccc(C(=O)c2cccs2)cc1 (stereo unspecified) | inactive | inactive | inactive | inactive | inactive | inactive | inactive | inactive | inactive | inactive | inactive | inactive | inactive |  |  |  | inactive | inactive |  |
| CCCCC(CC)COCCCN (stereo unspecified) | inactive | inactive | inactive | inactive | inactive | inactive | inactive | inactive | inactive | inactive | inactive |  | inactive |  |  | inactive | inactive | inactive | inactive |
| CCCCCCCCCCCCSC#N | inactive | inactive | inactive | inactive | inactive | inactive | inactive | inactive | inactive | inactive | inactive | inactive | inactive | inactive | inactive | inactive | inactive | inactive |  |
| CC1(C)CCC[C@]2(C)[C@H]3CC(=O)O[C@]3(C)CC[C@@H]12 | inactive | inactive | inactive | inactive | inactive | inactive | inactive | inactive | inactive | inactive | inactive |  |  |  | inactive | inactive |  | inactive |  |
